From PubChem BioAssay AID720596 (The Scripps Research Institute Molecular Screening Center, 2013)
Out of some 370,000 compounds screened, about 1,600 (0.43%) were called active. No stated cut-off is given here; in the data, active means inhibition above about 24%; inactive means the rest. What follows is part of a selection rich in actives, with near analogues and random picks from the rest.

What follows are compounds tested against Major prion protein (Homo sapiens) (UniProt P04156) (assay: inhibitors of human cell surface prion protein PrPC, primary screen, cell-based, TR-FRET (AID 720596; further: 0% = median of the test wells and 100% = reference compound wells)). Conditions: TR-FRET read-out, at 13.8 µM, active compounds read high.

| SMILES | inhibition |
| --- | --- |
| Cc1ccccc1N1CCN(C(=O)c2cccnc2)CC1 | -4.83% (inactive) |
| COc1ccc(C(=O)Nc2nc(-c3ccc(S(=O)(=O)N4CCOCC4)cc3)cs2)cc1 | 27.2% (active) |
| CN(C)C(=O)CCc1ccc2c3c([nH]c2c1)[C@]1(C)[C@@H](C(=O)N2CCCCC2)C[C@H](CC(=O)NCCC2=CCCCC2)C(=O)N1CC3 | -3.09% (inactive) |
| CCOC(=O)c1c(C)[nH]c(=S)c(C#N)c1-c1ccccc1 | 36.6% (active) |
| Cc1[nH]c(C)c(S(=O)(=O)N2CCC(C)CC2)c1C(=O)N1CCCC1 | -7.7% (inactive) |
| O=C(N/N=C/c1c(O)n(C2CC2)c(=S)[nH]c1=O)c1ccccc1Cl | 6.86% (inactive) |
| COCCNC(=O)C1(C)CCCN(Cc2cccc(F)c2)C1 (centres undefined) | 10.6% (inactive) |
| COc1ccc(-c2cc(C(F)(F)F)nc(S(C)(=O)=O)n2)cc1OC | 43.6% (active) |
| CC(C)(C)NC(=O)c1cccc(NC(=O)Cc2ccc(Br)cc2)c1 | 11% (inactive) |
| CC(=O)c1ccc(S(=O)(=O)N(C)CCCC(=O)N(C)Cc2ccccc2F)cc1 | 3.84% (inactive) |
| Cc1sc2c(c1C)c(=O)n(-c1ccccc1)c1nncn21 | -3.5% (inactive) |
| Cc1ccc(S(=O)(=O)N2CCOCC2)cc1NC(=O)c1ccncc1 | 7.08% (inactive) |
| O=C(CC(O)(C(F)(F)F)C(F)(F)F)Nc1ccc(Cl)c(Cl)c1 | 64.7% (active) |
| N#CC1=C(N)Oc2[nH]c(=S)[nH]c(=O)c2C12C(=O)Nc1ccccc12 (centres undefined) | -0.84% (inactive) |
| Cc1ccc(NC(=O)N2c3ccccc3SC2c2ccco2)c(C)c1 (centres undefined) | 2.15% (inactive) |
| Cc1ccc(S(=O)(=O)N(C)C)cc1NC(=O)c1ccc(-n2cncn2)c([N+](=O)[O-])c1 | -32.8% (inactive) |
| C=CCNC(=O)CSc1nc2scc(-c3ccco3)c2c(=O)n1CC=C | 25.2% (active) |
| COc1ccc(S(=O)(=O)N2CCOCC2)cc1NC(=O)CSc1cc(C)ccc1C | -4.51% (inactive) |
| COc1ccc(NC(=O)CN(C)C(=O)c2cc(C3CC3)nn2-c2ccccc2)cc1 | 10.2% (inactive) |
| Nc1cc2c(cc1Br)-c1ccc(F)cc1C2=O | -0.15% (inactive) |

| SMILES | inhibition |
| --- | --- |
| CCCC[C@H]1C2CC(OC(=O)NCc3ccccc3)C(C2)[C@H]2CCCCN21 (some centres undefined) | -9.6% (inactive) |
| Cc1noc(C)c1NC(=O)Nc1ccc2c(c1)C(=O)N([C@H](C)CO)C[C@H](C)[C@@H](CN(C)S(=O)(=O)c1cn(C)cn1)O2 | 3.79% (inactive) |
| CCOc1ccc(S(=O)(=O)N(CC(=O)O)c2ccccc2)cc1 | -3.25% (inactive) |
| O=C(NNC(=O)C(O)c1ccccc1)NC1CCCCC1 (centres undefined) | 5.45% (inactive) |
| O=C(CCCNS(=O)(=O)c1cccc2nsnc12)NCCN1CCN(c2ccccc2F)CC1 | -22.9% (inactive) |
| CSc1nnc(CNC(=O)c2ccccc2)n1-c1ccc(F)cc1 | 0.49% (inactive) |
| CC(=O)N1c2ccc(S(=O)(=O)N3CCC(C(=O)NCc4ccc(F)cc4)CC3)cc2CC1C (centres undefined) | -0.57% (inactive) |
| CCC(C)[C@@H](C(=O)OC)N(CCc1cn(Cc2ccccc2)nn1)S(=O)(=O)c1ccccc1Br (some centres undefined) | 2.07% (inactive) |
| COC(=O)C(c1ccccc1)N1CCCCCC1 (centres undefined) | -4.88% (inactive) |
| COc1ccc2c(Cl)c(-c3nnco3)sc2c1 | 24.9% (active) |
| COc1ccc2c(c1)[C@@]13CCCCC1[C@@H](C2)NCC3 (some centres undefined) | 1.48% (inactive) |
| O=C(Nc1ccc(N2CCN(C(=O)c3ccccc3)CC2)c(Cl)c1)c1ncn[nH]1 | 11.2% (inactive) |
| CCOC(=O)[C@]12CCCC=C1N(Cc1ccc(OC)cc1)C(=O)[C@@H]2CC(=O)NCc1cccs1 | 6.08% (inactive) |
| Cc1ccc(N2C(=O)N3[C@@H]4c5ccccc5OC[C@@H]4[C@@H](c4ccccc4)[C@@]3(C)C2=O)cc1 | -0.71% (inactive) |
| COc1cc(OC)c(C(=O)OC(C)C(=O)Nc2cc(C(F)(F)F)ccc2Cl)cc1OC (centres undefined) | -3.19% (inactive) |
| CC(=O)N1c2ccc(S(=O)(=O)N3CCCC(C(=O)NCc4ccc(Cl)cc4)C3)cc2CC1C (centres undefined) | 10.5% (inactive) |
| CCCN(CCC)S(=O)(=O)c1ccc(C(=O)N2CC3CCC(CC3)C2)cc1 | 0.5% (inactive) |
| Cc1c(C)n2c(SCC(=O)N3CCCC3)nnc2[nH]c1=O | -1.9% (inactive) |
| CC(C)c1ccc(S(=O)(=O)N2CCN(C(=O)CN3C(=O)NC(C)(c4ccccc4)C3=O)CC2)cc1 (centres undefined) | -0.25% (inactive) |
| Cc1ccc(C)c(NC(=O)CCS(=O)(=O)c2ccccc2)c1 | 4.81% (inactive) |

| SMILES | inhibition |
| --- | --- |
| COC(=O)c1sccc1NC(=O)CC1C(=O)NCCN1C(=O)Nc1ccc(F)cc1F (centres undefined) | 4.59% (inactive) |
| CN(CCc1ccccc1)C(=O)c1cccc(NC(=O)Cc2ccc([N+](=O)[O-])cc2)c1 | -2.03% (inactive) |
| Cc1cc(C(C)(C)C)cc(S(=O)(=O)Nc2ccc(C(=O)O)cc2)c1C | 0.8% (inactive) |
| O=C1CCCC2=C1C(c1cccs1)n1nc(SCc3ccccc3)nc1N2 (centres undefined) | 50.8% (active) |
| Cc1oc(-c2ccccc2Cl)[n+]([O-])c1C | -0.12% (inactive) |
| Cc1ccc(CNC(=O)Nc2nnc([C@H]3C[C@H](O)[C@@H](CO)O3)s2)cc1 | 25.8% (active) |
| C=CCN1C(=O)C2(C(C(=O)OCC)=C(N)Oc3c2c(=O)oc2ccccc32)c2ccccc21 (centres undefined) | 8.11% (inactive) |
| Cc1nc(CC(=O)NNS(=O)(=O)c2ccc(F)c(Cl)c2)cs1 | -3.65% (inactive) |
| CC1=CC2=NC(=O)CC(C)(C(=O)N(CC(=O)NC(C)(C)C)Cc3ccccc3)N2C=C1 (centres undefined) | -11.9% (inactive) |
| Cc1ccc(Oc2cnn(-c3ccccc3)c(=O)c2Br)cc1 | 32.8% (active) |
| CC1(c2ccc3ccccc3c2)NC(=O)NC1=O (centres undefined) | 9.52% (inactive) |
| Nc1nc2c(Br)ccc(Br)c2cc1C(=O)NCCc1ccccc1 | 6.33% (inactive) |
| N#Cc1c(N)nc2c3c(sc(=N)c2c1N)NC(=O)CC3c1ccccc1Cl (centres undefined) | 31.5% (active) |
| CC(C)Cn1c(N2CCN(C(=O)/C=C/c3ccccc3)CC2)nc2ccccc21 | -10.9% (inactive) |
| CCC(C)(O)C(=O)OC1C(=O)OC2CC3C(C)=CC(=O)C(O)C3(C)C3C4(O)OCC23C1C(C)C4O (centres undefined) | 83.1% (active) |
| COc1ccc(C(=O)Cn2nnc(-c3ccc(N4CCOCC4)cc3)n2)cc1OC | 2.45% (inactive) |
| O=C(COC(=O)CNC(=O)C1CCCCC1)Nc1cccc(F)c1 | -5.42% (inactive) |
| Cc1nc(/N=C(\N)NC(=O)NC2CCCCC2)nc2ccccc12 | 27.6% (active) |
| CCOc1ccc(C2/C(=C(/O)c3ccc4c(c3)CC(C)O4)C(=O)C(=O)N2CCCn2ccnc2)cc1 (centres undefined) | 1.98% (inactive) |
